An excerpt weighted towards active compounds, which were near 8.7% of everything screened.
PostGolgi ctrl = inhibits growth of the yeast control strain; efflux-deficient yeast background strain, growth absorbance A615, 16 h; inhibition, % at 10 µM; 98,000 tested, 5% active; AID 738
hDAT+cocaine = changed human dopamine transporter uptake under cocaine IC80; Q01959; LLC-PK1 hDAT cells, [14C]-dopamine uptake with cocaine IC80; actives deviate in either direction; B-score at 10 µM; 110,000 tested, 1.3% active; AID 449768;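 active = Z score or B-score, a plate-position-corrected score, falls beyond the plate's 99.7% confidence bounds, in either direction; inactive = both scores lie inside the 99.7% bounds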;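 note: scored against the spread of the other compound wells on the same plate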
TNAP act DEA = activators of human TNAP at intermediate phosphate acceptor. P05186. purified TNAP, CDP-star luminescence, 100 mM DEA, 30 min; stronger effect = higher value; scale: 0 levamisole-inhibited, 1 vehicle-only enzyme. activation factor at 20 µM. 64,000 tested, under 10 active;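 active = activation factor of at least 2 at 20 µM, relative to controls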
PostGolgi yeast = growth inhibition of a yeast mutant, post-Golgi transport screen. post-Golgi transport phenotypic cell assay. inhibition, % at 10 µM. 98,000 tested, 0.9% active;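 note: yeast cells grown in 1536-well plates; yeast grown about 18 h at 30C before absorbance read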
Smad3 FoxH1 inh = Smad3 (human) transcription factor binding inhibition; P84022; TR-FRET Smad3/Dy647-FoxH1 peptide binding, europium anti-His; inhibition, % at 25 µM; 88,000 tested, 0.29% active; AID 630;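 active = compounds that reduce the energy-transfer binding signal between the protein and its labelled peptide by more than half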;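 note: 0% = Smad3 plus labelled peptide maximal FRET and 100% = peptide-only background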
Cav32 inh = inhibitors of human Cav3.2 T-type calcium channel | O95180 | Cav3.2-expressing cells, Fluo-4 calcium fluorescence FDSS; stronger effect = lower value | B-score at 10 µM | 100,000 tested, 4% active | AID 449739;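 active = single-dose well whose peak fluorescence ratio is a statistical outlier from its plate by either plate-standardised score or position-corrected B-score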
Numbers without * were called inactive; nt = no result given. Cut-off read from the data, not from the text of the source, unless noted: active = inhibition above about 30%; inactive = the rest.

SMILES | PostGolgi ctrl | hDAT+cocaine | TNAP act DEA | PostGolgi yeast | Smad3 FoxH1 inh | Cav32 inh
Cc1c(N2C(=O)CSC23C(=O)Nc2ccccc23)c(=O)n(-c2ccccc2)n1C (stereo not given) | 39.9* | -0.29 | 0.9 | -6.6 | nt | -0.0407
Cc1ccc(C)c(NS(=O)(=O)c2cc(C(=O)NCCSC3CCCCC3)ccc2C)c1 | 40.6* | 1 | nt | -3.3 | nt | -4.53*
CCCCC(=O)Nc1cccc(-c2nnc(-c3ccccc3)o2)c1 | 8.0 | 2.81* | 1 | 4.1 | 1.7 | -0.803
CC(C)OC(=O)C(CC(=O)O)N1CCOCC1 (stereo not given) | 6.2 | -0.325 | nt | 1.1 | 8.0 | 0.173
Cc1nnc(SCC(=O)NC(C)(C)C)n1CCc1ccccc1 | nt | -0.473 | 0.9 | nt | 7.8 | 1.52
COC(=O)C(NC(=O)COc1ccccc1)(Nc1nc2c(s1)CCCC2)C(F)(F)F (stereo not given) | nt | 0.453 | nt | nt | 0.1 | -6.31*
O=Nc1c(O)n(Cc2ccc(Cl)cc2Cl)c2ccccc12 | 65.4* | -0.87 | nt | 33.8* | nt | 0.134
COc1cccc(-c2nc(NCc3ccco3)c3ccccc3n2)c1O | nt | -0.975 | 0.9 | nt | 1.6 | 0.31
NC(=S)N/N=C/c1ccc(-c2cc(Cl)ccc2Cl)o1 | 93.5* | -1 | nt | 19.1 | nt | -0.606
CC1(C)N=C(SCC(=O)Nc2ccc(Cl)cc2Cl)C(c2ccccc2)=N1 | 10.6 | 2.26 | nt | -10.7 | 3.7 | -5.65*
NC(=O)c1ccc(OCC(F)(F)C(F)(F)C(F)(F)C(F)(F)C(F)(F)C(F)F)cc1 | 27.6 | -0.669 | 0.9 | -9.7 | nt | -0.281
O=C(Nc1nc2c(Cl)cccc2s1)c1ccc(Br)o1 | 16.2 | -0.019 | 0.9 | -7.8 | -7.1 | -0.307
Clc1ccc(Cn2nnc(-c3ccc(CN4CCOCC4)cc3)n2)cc1 | 50.9* | 1.21 | 1 | 82.0* | -3.0 | nt
CCn1nc(-c2ccccc2)c2nc3ccccc3nc21 | 14.0 | 0.101 | 1 | -19.6 | 8.0 | nt
CCOC(=O)C(NC(C)=O)(Nc1ccc(S(=O)(=O)Nc2cc(C)on2)cc1)C(F)(F)F (stereo not given) | nt | -0.615 | nt | nt | 1.1 | 0.18
COc1ccc(C(=O)C(CN2CCOCC2)c2ccccc2)cc1F (stereo not given) | 26.4 | -0.562 | 1 | -2.0 | 3.2 | 0.959
O=C1Nc2ccccc2C12OCC(COc1ccc(Cl)cc1)O2 (stereo not given) | 23.4 | 1 | 0.9 | -9.0 | 6.6 | -5.44*
COCCn1c(N)c(C(=O)NCC2CCCO2)c2nc3ccccc3nc21 (stereo not given) | 8.0 | 0.954 | 1 | 3.1 | 11.7 | -2.59
COC(=O)c1ccc(C(=O)OC)c(NC(=O)c2cnc3n(c2=O)CCS3)c1 | -3.9 | -0.248 | 1 | 4.7 | 2.9 | 1.49
Cn1cc([N+](=O)[O-])c(C(=O)Nc2nc(-c3ccc(Cl)cc3)cs2)n1 | 39.5* | -0.26 | nt | 0.7 | nt | -1.22
CCCc1cc(N2CCCC(C(=O)NCc3ccc4c(c3)OCO4)C2)n2ncnc2n1 (stereo not given) | -1.8 | 2.03 | 0.9 | 2.7 | 7.1 | -0.745
CCOC(=O)c1c(C)oc2c1c(C(c1cccnc1)N1CCN(C)CC1)c(O)c1ccccc12 (stereo not given) | nt | nt | 0.9 | nt | 7.6 | nt
CCc1ccc(CCC(=O)Nc2sc(C)c(C)c2C(=O)OC)o1 | 13.6 | 0.176 | nt | 7.5 | 14.1 | -0.905
O=C(CNC(=O)C12CC3CC(CC(C3)C1)C2)NC1=NCCS1 | 5.5 | 0.0355 | 1 | 0.3 | 7.1 | 0.665
Cn1c(=O)c2ncn(CC(=O)Nc3ccc4oc(-c5cccc6ccccc56)nc4c3)c2n(C)c1=O | nt | nt | 1 | nt | -1.4 | nt
SMILES | PostGolgi ctrl | hDAT+cocaine | TNAP act DEA | PostGolgi yeast | Smad3 FoxH1 inh | Cav32 inh
CCN1CCN(C(=S)c2ccc(Cl)cc2)CC1 | 5.8 | -0.76 | nt | 4.8 | -3.3 | 0.183
O=C(Cn1nnc(-c2ccccc2)n1)OCc1ccccc1 | 7.3 | 0.804 | 0.9 | -6.3 | nt | -0.035
CN(c1ccccc1)C(c1ccc(F)cc1)c1nnnn1C1CCCC1 (stereo not given) | 9.4 | -0.00183 | 0.9 | -1.8 | 4.8 | -7.51*
Cc1cc(C)n2cc(CSc3ncccc3C(=O)O)nc2n1 | 6.3 | -0.146 | 1 | 11.9 | -7.2 | 0.232
COc1ccc(C(=O)N2CCC(n3c(C)nc4cc(F)ccc43)CC2)cc1OC | 5.5 | 2.82* | 1 | 2.0 | 3.8 | 1.53
CN(C)c1ccc(NC(=O)CN2CCN(S(=O)(=O)c3cc(Cl)ccc3Cl)CC2)cc1 | 13.2 | 0.0846 | 1 | 2.3 | nt | -4.12*
CCOC(=O)C(C)Sc1cc(CS(=O)(=O)c2ccccc2)nc(-c2ccccc2)n1 (stereo not given) | 18.4 | -0.283 | nt | 13.8 | nt | -5.79*
O=C(NC(NNc1ccc([N+](=O)[O-])cc1)(C(F)(F)F)C(F)(F)F)c1ccccc1Cl | 44.2* | -0.23 | nt | 0.8 | nt | -8.47*
O=C(N/N=C/c1ccc(-c2ccccc2[N+](=O)[O-])o1)c1cccnc1 | 8.6 | -0.939 | nt | 1.1 | nt | 0.947
CCc1nnc(SCCSc2nnc(CC)n2N)n1N | 3.3 | -0.302 | nt | -0.2 | 2.9 | 0.215
CC(C(=O)NC1CCCC1)N(C(=O)c1ccc(-c2ccccc2)[nH]1)c1ccccc1F (stereo not given) | 18.8 | 0.909 | nt | 22.2 | nt | -6.01*
Cc1ccc(-n2c(Cc3cccn3C)nnc2SCC(=O)Nc2cc(C)on2)cc1 | -4.0 | -0.978 | 1 | -0.5 | -1.2 | -0.177
COc1ccc(NC(=O)CN(C)S(=O)(=O)c2ccccc2)cc1 | 9.2 | 0.21 | nt | 3.8 | 5.1 | -0.517
Cc1nc2ccccc2c2c1C(=O)N(CCC1=CCCCC1)C2=O | 13.8 | 0.992 | 0.9 | 18.6 | 0.1 | -1.52
COc1ccccc1C1N(c2ccc(F)cc2)C(=O)C2CCCN21 (stereo not given) | 9.3 | -0.146 | 0.9 | -3.9 | 1.3 | 0.206
CCOC(=O)c1c(N)sc(C(O)(C(F)(F)F)C(F)(F)F)c1-c1ccc(F)cc1 | 16.0 | -0.602 | nt | 1.9 | -14.9 | -4.88*
Cc1nnc(SCC(=O)Nc2sccc2C(N)=O)n1Cc1ccccc1 | 31.9* | -0.302 | 1 | 6.4 | -7.9 | 1.26
CCN(CC)c1nc(Nc2ccccc2)nc(Oc2ccc(=O)n(C)n2)n1 | 17.8 | 0.772 | 1 | 0.5 | 3.0 | -0.485
Cc1noc(C)c1COC(=O)c1ccccc1Sc1ccccc1C#N | 30.3* | -0.159 | 0.9 | -8.3 | 14.3 | -3.52
C[N+]1(C)CCCC(OC(=O)C(O)(c2ccccc2)c2ccccc2)C1 (stereo not given) | nt | -1.62 | nt | nt | nt | -4.52*
O=C(CCC(=O)Nc1nnc(C2CCCCC2)s1)NCC1CCCO1 (stereo not given) | -0.3 | 0.961 | nt | -8.3 | 80.7* | 0.184
CS(=O)(=O)N1CCN(c2c(Cl)cccc2[N+](=O)[O-])CC1 | 9.7 | -0.606 | nt | -2.8 | nt | -0.532
CC1CCN(c2ncnc3c2cnn3-c2ccccc2)CC1 | 31.9* | -1.05 | 0.9 | 4.8 | 10.5 | nt
c1coc(CNc2nc3ccccc3n2CCN2CCOCC2)c1 | 5.3 | 0.0244 | 1 | 7.8 | 5.5 | 1.29

From PubChem BioAssay
